Each structure is given as a SMILES string. Where “and” joins values, the source holds several entries; their conditions need not be identical. Identical values can stand only once. Compounds without any hit were thinned out: in the full panel of roughly 79,000, 15% have a hit. The source holds several records for some structures; these can differ, active in one and inactive in another. Calls of active or inactive are those of the source. Rule as the data show it: active = growth inhibition above about 70%; inactive = the rest.

These results are taken from PubChem BioAssay (NCI).

Experiment [1] can be described thus: NCI Yeast Anticancer Drug Screen. Data for the rad50 strain (AID 155).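 Also: 0% = growth of vehicle-only cultures of the same strain.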 Conditions: S. cerevisiae rad50 strain growth inhibition, stronger effect = higher value. A digest of the protocol: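 A DNA repair-deficient yeast mutant serves as the test organism; compound-induced growth inhibition is calculated against vehicle-treated cells.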
A short description of experiment [2]: NCI Yeast Anticancer Drug Screen. Data for the mec2-1 strain (AID 157). As to conditions: S. cerevisiae mec2-1 strain, stronger effect = higher value. In a few lines: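 Yeast mec2-1 mutant treated with compound. Readout: growth inhibition vs vehicle controls.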
Experiment [3] is described as follows: NCI Yeast Anticancer Drug Screen. Data for the sgs1 mgt1 strain (AID 161).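 Also: 0% = growth of cultures given vehicle only.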 Conditions: S. cerevisiae sgs1 mgt1 strain, stronger effect = higher value. In a few lines: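 Inhibition of yeast growth, normalised to vehicle-treated controls, is reported for a strain bearing genetic alterations in DNA damage repair.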
Experiment [4] in a line: NCI Yeast Anticancer Drug Screen. Data for the cln2 rad14 strain (AID 165).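 Also: 0% = growth equal to vehicle treated cultures.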 As to conditions: S. cerevisiae cln2 rad14 strain, stronger effect = higher value. A digest of the protocol:
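cln2 rad14 yeast strain; compound exposure; growth inhibition read vs vehicle controls.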

Experiment [5] in a line: NCI Yeast Anticancer Drug Screen. Data for the bub3 strain (AID 167). As to conditions: S. cerevisiae bub3 mutant strain, stronger effect = higher value. A digest of the protocol: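 Inhibition values come from growth of compound-treated mutant yeast normalised to vehicle-treated controls.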
Experiment [6] is described as follows: NCI Yeast Anticancer Drug Screen. Data for the mlh1 rad18 strain (AID 175). Conditions: S. cerevisiae mlh1 rad18 strain growth inhibition, stronger effect = higher value. A digest of the protocol:
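Yeast w/ defined DNA-repair lesions; compound exposure; growth vs vehicle controls → % inhibition.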

The mark [7] stands for this setting: at 5.0 µM (retest, dose inferred, filed as 0.5).
[8] abbreviates: at 50.0 µM (retest, dose inferred, filed as 5.0).

On to `O=C(OCC(OC(=O)c1ccccc1)C(OC(=O)c1ccccc1)C(OC(=O)c1ccccc1)C(OC(=O)c1ccccc1)c1nn[nH]n1)c1ccccc1` (stereo unspecified), for which the growth inhibition in experiment [1] (setting [7]) is 61% (inactive) and 23% (inactive); in experiment [1] (setting [8]) it was 72% (active) and 81% (active); in experiment [1] (at 50.0 µM) it was 93.1% (active) and 90.7% (active); in experiment [2] (setting [7]), 52% (inactive) and 41% (inactive); in experiment [2] (setting [8]), 72% (active) and 77% (active); in experiment [2] (at 50.0 µM) it was 87.5% (active) and 89% (active). Also, the growth inhibition in experiment [3] (setting [7]) is 54% (inactive) and 18% (inactive); in experiment [3] (setting [8]) it was 72% (active) and 75% (active); in experiment [3] (at 50.0 µM), 93.3% (active) and 91.6% (active); in experiment [4] (setting [7]), 54% (inactive) and 40% (inactive); in experiment [4] (setting [8]), 75% (active) and 82% (active); in experiment [4] (at 50.0 µM), 90.2% (active) and 90.3% (active). In addition, the growth inhibition in experiment [5] (setting [7]) was 75% (active) and 16% (inactive); in experiment [5] (setting [8]), 88% (active) and 74% (active); in experiment [5] (at 50.0 µM), 78.6% (active) and 82.8% (active); in experiment [6] (setting [7]) it was 60% (inactive) and 26% (inactive); in experiment [6] (setting [8]), 74% (active) and 81% (active); in experiment [6] (at 50.0 µM), 89.2% (active) and 90% (active).

For `N#Cc1c(/N=C/c2ccccc2Cl)sc2c1CCC2`, the growth inhibition was 18% (inactive) in experiment [1] (setting [7]); -14% (inactive) in experiment [1] (setting [8]); 20.1% (inactive) in experiment [1] (at 50.0 µM); -14% (inactive) in experiment [2] (setting [7]); -4% (inactive) in experiment [2] (setting [8]); -0.55% (inactive) in experiment [2] (at 50.0 µM). In addition, the growth inhibition was -1% (inactive) in experiment [3] (setting [7]); 10% (inactive) in experiment [3] (setting [8]); 12.1% (inactive) in experiment [3] (at 50.0 µM); 26% (inactive) in experiment [4] (setting [7]); 11% (inactive) in experiment [4] (setting [8]); 4.2% (inactive) in experiment [4] (at 50.0 µM). In addition, the growth inhibition in experiment [5] (setting [7]) is 0% (inactive); in experiment [5] (setting [8]), -10% (inactive); in experiment [5] (at 50.0 µM), 23.9% (inactive); in experiment [6] (setting [7]), -1% (inactive); in experiment [6] (setting [8]), -20% (inactive); in experiment [6] (at 50.0 µM), 13.2% (inactive).

As to `N#CCCC(CCC#N)(CCC#N)C(=O)c1ccccc1`, the growth inhibition in experiment [1] (setting [7]) is 10% (inactive); in experiment [1] (setting [8]) it was 4% (inactive); in experiment [1] (at 50.0 µM) it was 11.6% (inactive) and 20.9% (inactive); in experiment [2] (setting [7]) it was -15% (inactive); in experiment [2] (setting [8]), -6% (inactive); in experiment [2] (at 50.0 µM), 15.8% (inactive) and -3.15% (inactive). Besides, the growth inhibition in experiment [3] (setting [7]) is 7% (inactive); in experiment [3] (setting [8]), 8% (inactive); in experiment [3] (at 50.0 µM), 33.2% (inactive) and -28.8% (inactive); in experiment [4] (setting [7]), 4% (inactive); in experiment [4] (setting [8]), 14% (inactive); in experiment [4] (at 50.0 µM), 26.1% (inactive) and 18.9% (inactive). For the same molecule, the growth inhibition in experiment [5] (setting [7]) is 10% (inactive); in experiment [5] (setting [8]), 23% (inactive); in experiment [5] (at 50.0 µM), 18.1% (inactive) and 7.55% (inactive); in experiment [6] (setting [7]) it was 20% (inactive); in experiment [6] (setting [8]) it was 12% (inactive); in experiment [6] (at 50.0 µM), 20.2% (inactive) and 26.8% (inactive).

For the molecule `O=C(CCN1CCN2c3ccccc3CCC2C1)c1ccc(F)cc1` (stereo unspecified), the growth inhibition was 51% (inactive) and 17% (inactive) in experiment [1] (setting [7]); 86% (active) and 98% (active) in experiment [1] (setting [8]); 95.7% (active) and 83.2% (active) in experiment [1] (at 50.0 µM); 63% (inactive) and 22% (inactive) in experiment [2] (setting [7]); 88% (active) and 97% (active) in experiment [2] (setting [8]); 91.5% (active) and 43.5% (inactive) in experiment [2] (at 50.0 µM). The growth inhibition was 74% (active) and -2% (inactive) in experiment [3] (setting [7]); 96% (active) and 100% (active) in experiment [3] (setting [8]); 97.2% (active) and 89.7% (active) in experiment [3] (at 50.0 µM); 65% (inactive) and -5% (inactive) in experiment [4] (setting [7]); 64% (inactive) and 98% (active) in experiment [4] (setting [8]); 93.5% (active) and 22.4% (inactive) in experiment [4] (at 50.0 µM). The growth inhibition was 60% (inactive) and 78% (active) in experiment [5] (setting [7]); 84% (active) and 99% (active) in experiment [5] (setting [8]); 97.8% (active) and 95.2% (active) in experiment [5] (at 50.0 µM); 82% (active) and 40% (inactive) in experiment [6] (setting [7]); 96% (active) and 99% (active) in experiment [6] (setting [8]); 98.5% (active) and 45% (inactive) in experiment [6] (at 50.0 µM).

As for `COc1ccc2[nH]c3c(C)c4ccncc4c(C)c3c2c1`, the growth inhibition in experiment [1] (setting [7]) was 95% (active); in experiment [1] (setting [8]), 99% (active); in experiment [1] (at 50.0 µM) it was 92.6% (active) and 99% (active); in experiment [2] (setting [7]) it was 40% (inactive); in experiment [2] (setting [8]), 99% (active); in experiment [2] (at 50.0 µM), 93.7% (active) and 99.5% (active). For the same molecule, the growth inhibition was 39% (inactive) in experiment [3] (setting [7]); 99% (active) in experiment [3] (setting [8]); 93.2% (active) and 99.4% (active) in experiment [3] (at 50.0 µM); 21% (inactive) in experiment [4] (setting [7]); 99% (active) in experiment [4] (setting [8]); 91.8% (active) and 99% (active) in experiment [4] (at 50.0 µM). Besides, the growth inhibition in experiment [5] (setting [7]) is 30% (inactive); in experiment [5] (setting [8]) it was 99% (active); in experiment [5] (at 50.0 µM), 92.7% (active) and 99.3% (active); in experiment [6] (setting [7]), 55% (inactive); in experiment [6] (setting [8]), 99% (active); in experiment [6] (at 50.0 µM) it was 92.8% (active) and 99.4% (active).

On to `CCOC(=O)C(Cc1c[nH]c2cc([N+](=O)[O-])ccc12)NS(=O)(=O)c1ccc2ccccc2c1` (stereo unspecified), for which the growth inhibition in experiment [1] (setting [7]) was -19% (inactive); in experiment [1] (setting [8]), 96% (active); in experiment [1] (at 50.0 µM) it was 95.3% (active); in experiment [2] (setting [7]), 2% (inactive); in experiment [2] (setting [8]), 98% (active); in experiment [2] (at 50.0 µM), 97.3% (active). Moreover, the growth inhibition was -4% (inactive) in experiment [3] (setting [7]); 98% (active) in experiment [3] (setting [8]); 97.2% (active) in experiment [3] (at 50.0 µM); -17% (inactive) in experiment [4] (setting [7]); 94% (active) in experiment [4] (setting [8]); 94.2% (active) in experiment [4] (at 50.0 µM). Moreover, the growth inhibition is 9% (inactive) in experiment [5] (setting [7]); 98% (active) in experiment [5] (setting [8]); 97.8% (active) in experiment [5] (at 50.0 µM); -19% (inactive) in experiment [6] (setting [7]); 97% (active) in experiment [6] (setting [8]); 95.7% (active) in experiment [6] (at 50.0 µM).

`Clc1ccc(CN2CCCN(Cc3ccc(Cl)cc3)C2c2cc3ccccc3c3ccccc23)cc1`: the growth inhibition was 49% (inactive) in experiment [1] (setting [7]); 99% (active) in experiment [1] (setting [8]); 70% (active) in experiment [1] (at 50.0 µM); 19% (inactive) in experiment [2] (setting [7]); 98% (active) in experiment [2] (setting [8]); 68.5% (inactive) in experiment [2] (at 50.0 µM). The growth inhibition is 38% (inactive) in experiment [3] (setting [7]); 98% (active) in experiment [3] (setting [8]); 87.8% (active) in experiment [3] (at 50.0 µM); 22% (inactive) in experiment [4] (setting [7]); 96% (active) in experiment [4] (setting [8]); 33.1% (inactive) in experiment [4] (at 50.0 µM). The growth inhibition in experiment [5] (setting [7]) was 22% (inactive); in experiment [5] (setting [8]), 98% (active); in experiment [5] (at 50.0 µM), 98.7% (active); in experiment [6] (setting [7]) it was 45% (inactive); in experiment [6] (setting [8]), 98% (active); in experiment [6] (at 50.0 µM), 89.2% (active).
